Screening data from PubChem BioAssay.
RTF Ca sens act = increases calcium sensitivity of human cardiac regulated thin filaments. P19429+P45379. IANBD-labeled TnC RTF fluorescence at EC20 calcium; 0% EC20 calcium, 100% full calcium. activation, % at 7.2 µM. 340,000 tested, 0.24% active. AID 493008;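 active = activation above the mean over all tested compounds plus 3 SD, cut at about 30% in these data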;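 also: rise in fluorescence read as greater calcium sensitivity of cardiac thin filaments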
LANA DNA inh = blocks KSHV LANA C-terminal domain binding to DNA; MBP-C-LANA/FAM-LBS DNA binding, fluorescence polarization; inhibition, % at 9 µM; 340,000 tested, 0.078% active; AID 504423;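 active = highest replicate inhibition at or above 60% at 9 µM, even if other replicates fall short; inactive = all replicates below 60% inhibition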;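 also: 0% = neutral control wells and 100% = 4 µM acridine orange control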
EBV gp42 inh = inhibitors of Epstein-Barr virus glycoprotein 42 | inhibition, % (tested at 21.74 µM) | Fluorescence polarization binding assay, mP read-out | 220,000 tested, 0.42% active; in the data active = inhibition above about 50%
Keap1-Nrf2 PPI = Keap1-Nrf2 (human) interaction inhibition; Keap1 Kelch-Nrf2 peptide fluorescence polarization, 1536-well; Q14145; 340,000 tested, 0.15% active; inhibition, % at 9.4 µM; in the data active = inhibition above about 12%;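 also: human Keap1 Kelch domain with fluorescein labeled Nrf2 9mer peptide probe; 0% = neutral control wells and 100% = peptide positive control; higher means more block of Keap1 binding to Nrf2 peptide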
E coli Lon inh = inhibitors of E. coli Lon protease. inhibition, % at 7.94 µM. P0A9M0. purified E. coli Lon protease, fluorescence polarization. 360,000 tested, 0.42% active; in the data active = inhibition above about 13%, passing the limit was not always enough;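 also: 0% = enzyme with probe and DMSO and 100% = no enzyme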
Target sequence (P0A9M0 whole entry, looked up): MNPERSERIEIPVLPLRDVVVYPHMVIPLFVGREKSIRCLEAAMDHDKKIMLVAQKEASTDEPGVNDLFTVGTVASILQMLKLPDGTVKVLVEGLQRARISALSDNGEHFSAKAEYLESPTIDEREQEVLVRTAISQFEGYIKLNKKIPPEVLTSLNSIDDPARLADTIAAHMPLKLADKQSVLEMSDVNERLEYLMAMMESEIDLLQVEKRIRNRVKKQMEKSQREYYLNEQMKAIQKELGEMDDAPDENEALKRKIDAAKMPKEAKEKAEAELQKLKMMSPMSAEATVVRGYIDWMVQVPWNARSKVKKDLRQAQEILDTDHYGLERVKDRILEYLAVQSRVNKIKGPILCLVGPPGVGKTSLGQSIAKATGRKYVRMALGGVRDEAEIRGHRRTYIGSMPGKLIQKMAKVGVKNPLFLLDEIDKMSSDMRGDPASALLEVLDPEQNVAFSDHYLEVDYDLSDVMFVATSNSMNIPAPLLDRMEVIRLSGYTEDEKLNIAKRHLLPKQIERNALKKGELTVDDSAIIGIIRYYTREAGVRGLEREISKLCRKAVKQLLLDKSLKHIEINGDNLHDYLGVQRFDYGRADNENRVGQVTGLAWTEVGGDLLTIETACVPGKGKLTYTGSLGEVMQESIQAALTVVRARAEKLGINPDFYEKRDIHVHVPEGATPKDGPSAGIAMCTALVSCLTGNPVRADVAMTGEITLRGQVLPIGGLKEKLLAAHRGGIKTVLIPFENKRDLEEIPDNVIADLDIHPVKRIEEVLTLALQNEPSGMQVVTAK
Cardiac RTF inh = cardiac RTF calcium desensitization; P19429+P45379; IANBD-labeled cardiac RTF, Ca2+ fluorescence; inhibition, % at 7.15 µM; 340,000 tested, 0.12% active;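 active = inhibition above the mean inhibition of all tested compounds plus 3 SD, cut at about 17% in these data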;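 also: assay run at fixed EC70 calcium of 1.6 mM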
RTF inh confirm = confirmation of inhibitors of cardiac thin filament calcium sensitivity; shares compounds with Cardiac RTF inh; reconstituted cardiac thin filaments, calcium sensitivity fluorescence; inhibition, % at 7.15 µM; 360 tested, 8% active; AID 504635; in the data active = inhibition above about 18%
Numbers without * were called inactive; · = not tested or not shown. An excerpt weighted towards active compounds, which were near 0.98% of everything screened.

SMILES | RTF Ca sens act | LANA DNA inh | EBV gp42 inh | Keap1-Nrf2 PPI | E coli Lon inh | Cardiac RTF inh | RTF inh confirm
O=[N+]([O-])c1cccc(S(=O)(=O)Nc2nc3ccccc3nc2Nc2cccc(S(=O)(=O)N3CCCCC3)c2)c1 | -6 | 2 | -4 | 4 | 0 | -21 | ·
CCCCc1c(C)nc2ccc(C(=O)OCC)cc2c1Cl | 5 | -1 | 5 | 6 | -5 | -7 | ·
NS(=O)(=O)c1ccc(N2N=C(c3ccccc3)CC2c2ccccc2Br)cc1 (configuration not stated) | -3 | 3 | · | 2 | 0 | -2 | ·
O=C(CCCN1C(=O)/C(=C/c2ccco2)SC1=S)Nc1cccc(C(=O)O)c1 | -5 | 60 | -20 | 0 | -2 | -1 | ·
O=C(O)C1Nc2c(Cl)cc(Cl)cc2C2C=CCC12 (configuration not stated) | -40 | 26 | · | 4 | -12 | 55* | 7
CCC(C)C(NC(=O)C1CCC(C)CC1)C(=O)NC(CCSC)C(=O)OC (configuration not stated) | 1 | 2 | -26 | 2 | -4 | 18* | -6
O=C(Cc1ccccc1Cl)Nc1cc(S(=O)(=O)N2CCOCC2)ccc1N1CCOCC1 | -1 | 0 | · | -4 | -6 | -10 | ·
Cc1nnc(C)n1N | -1 | 0 | -9 | -6 | 8 | 18* | -4
CCOC(=O)CN1C(=O)S/C(=C/c2ccc(OC)c([N+](=O)[O-])c2)C1=O | -5 | 2 | 8 | -8 | 3 | -12 | ·
Cc1ccc2nc(NC(=O)COC(=O)CSc3nc(C)cc(C)n3)sc2c1 | -2 | -3 | -18 | -1 | -1 | 19* | -5
COc1cc(C(=O)NCC(=O)OCc2ccc(F)cc2)cc(OC)c1OC | 0 | 8 | · | 5 | -9 | -2 | ·
O=S(=O)(O)c1cc(O)c2ccc(Nc3ccccc3)cc2c1 | -13 | 92* | · | 3 | 6 | 33* | 10
CCn1nc([N+](=O)[O-])c(C(C#N)c2nc3cc(C(F)(F)F)ccc3s2)c(Cl)c1=O (configuration not stated) | -11 | 3 | -3 | -1 | 1 | 19* | 2
CCc1cccc(NC(=O)C2CCCN(S(=O)(=O)c3cccs3)C2)c1 (configuration not stated) | 4 | 0 | · | 2 | 6 | 24* | -2
CC(C)(C)C(=O)NC(n1cnc2c(N3CCOCC3)ncnc21)C(Cl)(Cl)Cl (configuration not stated) | 1 | 1 | -5 | 1 | 4 | 19* | -9
CC(O)c1nc2ccccc2n1CCCCOc1ccccc1 (configuration not stated) | -2 | 0 | -20 | -2 | 0 | 21* | -5
Cc1cc(C)n2c(SC(C)C(=O)NC3(C#N)CCCCC3)nnc2n1 (configuration not stated) | 0 | 0 | · | -2 | -18 | -4 | ·
CCc1ccc(C(=O)CCC(=O)Nc2cccc(S(=O)(=O)N3CCCCC3)c2)cc1 | -10 | 0 | · | 0 | 3 | -4 | ·
COCc1ccc(C(=O)N2CCCC(N3CCN(c4cccc(Cl)c4)CC3)C2)s1 (configuration not stated) | · | · | · | · | -4 | · | ·
CCc1cccc(CC)c1NC(=O)COC(=O)CCc1cc(OC)c(OC)c(OC)c1 | 2 | 0 | -3 | -5 | 8 | 19* | 2
COc1ccccc1Nc1ccc2c(O)cc(S(=O)(=O)O)cc2c1 | -24 | 119* | · | 8 | 5 | 18* | 4
COC(=O)c1ccc2nc(NC(=O)COC(=O)CSc3nc(C)cc(C)n3)sc2c1 | 5 | 1 | -15 | 1 | -3 | 10 | ·
COC(=O)C1CCN(C(=O)c2cc(-c3ccco3)nc3ccccc23)CC1 | -12 | 3 | · | 3 | 26 | 13 | ·
Cc1ccc(C(=O)N2CCN(c3ccc(NC(=O)Cc4ccccc4)cc3)CC2)cc1 | 3 | 2 | · | 0 | -5 | 18* | -5
NNC(=O)c1ccc2nc(-c3ccc(Br)cc3)cn2c1 | -1 | 2 | -13 | 3 | 5 | 22* | -2
SMILES | RTF Ca sens act | LANA DNA inh | EBV gp42 inh | Keap1-Nrf2 PPI | E coli Lon inh | Cardiac RTF inh | RTF inh confirm
O=C(Nc1cc(S(=O)(=O)N2CCOCC2)ccc1N1CCCC1)C1CC1 | -4 | 1 | -7 | -1 | -2 | 19* | -3
O=[N+]([O-])c1nn(-c2ccc3c(c2)OCCO3)n(O)c1=NCCC1=CCCCC1 | -2 | -1 | -6 | 1 | 2 | 18* | 2
CC(C)(C)c1ccc(S(=O)(=O)N2CCNC(=O)C2)cc1 | 3 | 0 | · | -3 | -9 | -6 | ·
COc1ccc(OC)c(C=Nc2ccccc2-c2nc3ccccc3[nH]2)c1 | 0 | 0 | -13 | -3 | 2 | -13 | ·
CCOC(=O)c1ccc(NC(=S)N(CCCN2CCN(CC)CC2)Cc2cccs2)cc1 | -4 | 1 | 1 | 0 | 1 | 17* | -2
CC(=O)Oc1ccc(C)cc1-n1nc2ccccc2n1 | 0 | 0 | -6 | -1 | -6 | 20* | -7
COc1cccc(OC)c1NC(=O)C1CCCN1C(=O)Nc1cccc(Cl)c1 (configuration not stated) | -2 | 0 | · | -4 | -1 | -8 | ·
CCOC(=O)C1Nc2c(F)cc(C)cc2C2c3ccccc3CC12 (configuration not stated) | -1 | 1 | · | -1 | -2 | -4 | ·
COc1ccc(NC(=S)N2CCN(c3ccc4c(c3)C3CCN(C(=O)OCc5ccccc5)C4C3)CC2)c(OC)c1 (configuration not stated) | · | · | · | · | 0 | · | ·
OCCCCNCc1ccc(OCc2ccc(Cl)cc2)cc1 | -16 | -1 | -5 | 0 | 3 | 17* | -1
CNc1ncnc2c1ncn2[C@H]1CN(Cc2ccc(OC)cc2)C[C@@H](CO)O1 | · | · | · | · | -5 | · | ·
Cc1c(CCOC(=O)C23CC4CC(CC(C)(C4)C2)C3)sc[n+]1CC(=O)c1ccccc1 | 3 | 0 | -6 | -5 | -9 | 19* | -6
NC(=O)C1CCN(c2nc(-c3ccccc3C(F)(F)F)cs2)CC1 | 3 | 0 | · | 1 | -6 | 6 | ·
Cc1ccc(CC(=O)Nc2ccc(C(=O)N3CCCCC3)cc2)cc1 | 0 | 0 | · | -1 | -5 | 1 | ·
CCCn1nc([N+](=O)[O-])c(C(C#N)c2nc3ccccc3o2)c(Cl)c1=O (configuration not stated) | -9 | 2 | 5 | 5 | -4 | 1 | ·
CN(N)C(=S)Nc1ccc(Cl)cc1 | 3 | 0 | -21 | -2 | 1 | 18* | -3
COc1cc2c(ccc3cc(OC)c(OC)c(O)c32)cc1O | -27 | 19 | 31 | 4 | -3 | 26* | 10
O=C(COc1ccc(Br)cc1Br)NC(=S)N1CCCc2ccccc21 | 0 | 0 | -27 | -2 | 7 | 17* | -3
Cc1ccc(CC(=O)O/N=C(\N)c2ccncc2)cc1 | -4 | 1 | · | -4 | 1 | -3 | ·
Cc1ccc(NC(=O)NC(=O)COc2ccccc2C(N)=O)c(C)c1 | 8 | 2 | · | -3 | -13 | -8 | ·
CCCCC1=CC2=C(c3ccco3)C(=O)C(C)(OC(=O)c3ccc(OC)cc3)C(=O)C2=CN1C1CCCCC1 (configuration not stated) | 11 | 1 | 10 | 6 | 14 | -13 | ·
